High-throughput results from PubChem.
Pin1 inh: qHTS Assay to Find Inhibitors of Pin1; Peptidyl-prolyl cis-trans isomerase NIMA-interacting 1 (Homo sapiens), Q13526; Pin1 FP peptide displacement, HiFluor488, 10 min; Potency, µM (top dose mostly 115 µM), for the others: at the top dose activity, negative = inhibition, usual class: inhibitors; hit rate 0.009% among 390,000; AID 504891, 2011; active means well fitted inhibition curve with a large enough effect in the polarisation, with a control signal flat, not every such curve was filed as active; inconclusive means small, poorly fitted or top-dose-only effect, or effect the other way, or a change in a side signal; inactive means no such curve, though single readings can be large or run the other way; the % refers to the polarisation; further: on the % scale 0 is the no-effect control and ±100 the full control effect
ASM inhibitor: Inhibitors of Secretory Acid Sphingomyelinase (S-ASM): qHTS. hit rate 0.006% among 340,000. placental ASM, HMU-PC fluorogenic substrate, 60 min. Potency, µM (highest dose often 57.5 µM), without a hit: at the highest dose activity change, negative = inhibition, most hits filed as inhibitors. AID 504937, 2011
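Fluorescence read-out (Ex 386 nm, Em 447 nm) after stopping the reaction at pH 10. Enzyme: ASM from human placenta; substrate HMU-PC0, 9 uM final; 60 min, 37 °C. Compound preincubation 10 min, ambient temperature.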
TDP1 inh: qHTS Assay for Inhibitors of Tyrosyl-DNA Phosphodiesterase (TDP1) | Tyrosyl-DNA phosphodiesterase 1 (Homo sapiens), Q9NUW8 | recombinant TDP1, AlphaScreen DNA substrate cleavage | Potency, µM (series often up to 130 µM), inactives show at the highest dose activity change, negative = inhibition, most hits filed as inhibitors | hit rate 0.28% among 350,000; further: on the % scale 0 is the no-effect control and ±100 the full control effect; nearly all actives have a fitted effect of over 40% in size
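Recombinant human Tdp1 (E. coli-expressed, 1 nM final) preincubated with compounds 15 min at room temperature, then 5'-biotin/3'-phosphotyrosine-FITC DNA substrate (15 nM final) added for 5 min. AlphaScreen beads (10 ug/ml final) added 10 min; cleavage lowers signal.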
VDR inhibitor: Inhibitors of the vitamin D receptor (VDR): qHTS. Vitamin D3 receptor (Homo sapiens), P11473. VDR-SRC2-3 peptide fluorescence polarization, 2 h. Potency, µM, without a hit: max response, negative = inhibition, usual class: inhibitors. hit rate 0.93% among 400,000. AID 504847, 2011; further: on the % scale 0 is the no-effect control and ±100 the full control effect
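Measured by FP: displacement of SRC2-3 coactivator peptide from VDR by library compounds, following a two-hour ambient incubation.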
Tb PFK inh: qHTS Assay to Find Inhibitors of T. brucei phosphofructokinase; T. brucei PFK, ADP-Glo luminescence; Potency, µM (top dose mostly 57.5 µM), inactives show at the highest dose activity, negative = inhibition, actives largely listed as inhibitors; hit rate 0.17% among 330,000;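 further: 0% = uninhibited 1x PFK enzyme wells and -100% = no-enzyme wells; nearly all actives have a fitted effect of over 60% in size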
Target sequence (O15648 whole entry, looked up): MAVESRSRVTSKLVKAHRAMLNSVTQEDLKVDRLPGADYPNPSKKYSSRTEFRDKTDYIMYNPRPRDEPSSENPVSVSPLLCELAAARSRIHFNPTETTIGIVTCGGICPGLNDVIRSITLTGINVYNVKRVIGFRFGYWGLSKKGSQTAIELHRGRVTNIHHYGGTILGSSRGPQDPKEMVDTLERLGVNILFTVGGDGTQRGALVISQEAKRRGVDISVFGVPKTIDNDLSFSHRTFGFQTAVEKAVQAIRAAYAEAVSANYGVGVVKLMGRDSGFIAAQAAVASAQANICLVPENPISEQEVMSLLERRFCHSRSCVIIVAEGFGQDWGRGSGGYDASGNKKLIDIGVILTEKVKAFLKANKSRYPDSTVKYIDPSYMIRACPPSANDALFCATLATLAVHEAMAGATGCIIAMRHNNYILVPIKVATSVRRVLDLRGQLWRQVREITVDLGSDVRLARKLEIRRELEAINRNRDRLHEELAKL
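1.25 nM PFK with 0.5 mM F6P and 0.1 mM ATP in 0.1 M TEA pH 8.0, 5 mM MgCl2, incubated 45 min at room temperature; ADP measured by ADP-Glo luminescence; compounds titrated up to 57 uM.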
PLK1 PBD inh: qHTS for Inhibitors of PLK1-PDB (polo-like kinase 1 - polo-box domain): Primary Screen. Serine/threonine-protein kinase PLK1 (Homo sapiens), P53350. Plk1 PBD binding of FITC phosphopeptide, fluorescence polarization. Potency, µM, without a hit: max response, negative = inhibition, usual class: inhibitors. hit rate 2.8% among 360,000; further: series mostly up to about 57 µM; on the % scale 0 is the no-effect control and ±100 the full control effect; nearly all actives have a fitted effect of over 65% in size
* marks the source's active call; other numbers are inactive results; ? = inconclusive; . = not tested or not shown; [ ] = remark or other dose. Rows were chosen to be rich in hits. Some 3.1% of all compounds tested hit in one or more screens of this group. Unless noted, the call rests on the fitted dose curve; in most records, active means well fitted curve in the direction sought with a large enough effect; inconclusive means small, poorly fitted or top-dose-only effect, or another doubt; inactive means no such curve, though single readings can be large; an effect the other way counts as inactive or inconclusive. Potency means the concentration at half of the fitted maximal effect.

SMILES | Pin1 inh | ASM inhibitor | TDP1 inh | VDR inhibitor | Tb PFK inh | PLK1 PBD inh
CN1N/C(=C\c2ccccc2)N=C2C(=O)N(C)C(=O)N=C21 | . | . | 2% | 50µM* | . | .
Cc1ccc(CN(CC(=O)NC2CCCC2)C(=O)CSc2nnc(COc3ccccc3)o2)cc1 | 3% | 3% | 7% | -16% | -16% | 30µM*
O=C(NCCN1C(=O)S/C(=C\c2cccnc2)C1=O)C1=NN(c2ccccc2)C(=O)CC1 | 1% | -1% | 0% | 28µM* | 0% | 3.8µM*
CSCCOC(=O)c1[nH]c2c(c1C)C(=O)CC(c1ccco1)C2 (stereo unspecified) | ? | 0% | 13µM* | -14% | ? | -29%
O=C(c1ccccc1)N1CCCC(C(=O)N2CCN(c3ccccc3)CC2)C1 (stereo unspecified) | 7% | 2% | 3% | ? | -6% | 27µM*
C=CCn1c(=O)c2ccccc2n2c(SCC(=O)c3ccccc3)nnc12 | 9% | -3% | 1% | -29% | -6% | 24µM*
S=c1nccc(-c2cccs2)[nH]1 | -13% | 3% | 0% | ? | 0% | 12µM*
O=C(CSc1nnc(-c2cccc(S(=O)(=O)N3CCCCC3)c2)o1)NCCC1=CCCCC1 | 0% | -1% | 4% | 3% | 4% | 21µM*
CCN(CC)C(=O)c1nn(-c2ccc(OC)cc2)c(=O)c2c(N)scc12 | -17% | . | -4% | . | . | .
Nc1ncnc2c1ncn2[C@@H]1O[C@H](CNCc2ccccc2)[C@@H](O)[C@H]1O | 0% | 7% | 0% | -1% | 5% | -14%
Cc1cc(NC(=O)c2ccc([N+](=O)[O-])cc2)no1 | -5% | 1% | 6% | ? | 2% | 21µM*
CN(C)CCOC(=O)c1ccc2[nH]c3c(c2c1)CSCC3 | -3% | 3% | . | -4% | 0% | 30µM*
O=C(Cn1c(=O)n(Cc2nc(-c3ccccc3)no2)c(=O)c2ccccc21)Nc1cccc(C(F)(F)F)c1 | 5% | . | 6% | 15% | . | .
Cc1ccc(-c2csc(NC(=O)CSc3nc4ccccc4[nH]3)n2)cc1 | 4% | ? | 4% | 4% | 5% | 6%
CN(C)c1ccc(-c2ccc3ncnc(NCc4ccccc4)c3c2)cc1 | . | . | 24%[56.1 µM] | -5% | . | .
O=C(Nc1nnc(C2CCCCC2)s1)C1CC(=O)N(c2ccc(F)cc2)C1 (stereo unspecified) | -7% | ? | -10% | -9% | 1% | -6%
Cc1c(Cl)cccc1NC(=O)C1CCN(c2ncnc3c2nc2n3CCCCC2)CC1 | 8% | . | 2% | 0% | . | .
CN(C)c1ccc(Sc2nnc(NC(=O)Nc3ccc(Cl)cc3Cl)s2)cc1 | 2% | 4% | 0% | -12% | 2% | 3%
O=C(CSc1nnc(-c2ccccc2)c(-c2ccccc2)n1)NCc1ccco1 | -5% | -9% | 12%[56.1 µM] | -3% | 1% | 21µM*
O=C1NC(=Nc2ccccc2Cl)S/C1=C\c1cccc([N+](=O)[O-])c1O | 12% | -11% | 11% | 79µM* | 7% | 27µM*
CNC(=O)C(C)N1c2cccc3cccc(c23)S1(=O)=O (stereo unspecified) | -10% | 36% | . | -7% | 0% | -9%
Cc1ccc(S(=O)(=O)N2CCCc3cc(NC(=O)c4c(F)cccc4F)ccc32)cc1 | 21% | 0% | 1% | -14% | -1% | 27µM*
O=C(COc1ccccc1)Nc1nc(-c2ccncc2)cs1 | 9% | . | 4% | -9% | -9% | 27µM*
